This is a sample that favours compounds with a hit; in the whole collection about 19% have one here.
Chronic BCR inh: inhibitors of chronic active B-cell receptor signaling | AID 493014 | ABC-DLBCL IkBa-CBG/CBR reporter, luminescence ratio, 4 h | 0.05% of 340,000 active | Potency, µM (top dose mostly 46.1 µM), without a hit: top-dose activity change, negative = inhibition, usual class: inhibitors; active = well fitted inhibition curve with a large enough effect in the signal ratio, with a control signal flat, not every such curve was filed as active; inconclusive = small, poorly fitted or top-dose-only effect, or effect the other way, or a change in a side signal; the % refers to the signal ratio;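 note: potency is the fitted concentration of half-maximal effect; plate controls were basal doxycycline-induced cells for no effect and cells given 10 µM MG132 for full effect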
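Doxycycline induced both beetle luciferases in TMD8 lymphoma cells; IKK-driven degradation limits the IkappaBalpha-fused green signal, while red luminescence normalises for cell number and nonspecific effects. Compounds tested up to 46 uM, 4 hrs.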
IL-1B inflam inh: blocks inflammasome-driven IL-1 beta release; activity change, % at 57.5 µM; 4.7% of 360,000 active; THP-1 LPS/ATP IL-1B secretion, AlphaLISA, 16 h; active compounds read low; in the data active = activity change below about -50%; inconclusive = mostly about -30% to -49%; note: % is set by controls: 0 for no effect and ±100 for the full control effect
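Secreted IL-1B measured by AlphaLISA bead assay after 16 h compound exposure of THP-1 cells; compounds (final up to 57.5 uM) added 1 h before LPS (250 ng/mL) and ATP (1.25 mM) stimulation; lower signal means less secretion.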
MCF10A rereplic: induces DNA re-replication in MCF 10a normal breast cells. AID 624296. 2.9% of 350,000 active. MCF 10A DNA re-replication, Hoechst nuclear intensity, 48 h. Potency, µM (doses to about 46.1 µM), for inactives: top-dose activity, positive = re-replication, hits mostly activators; note: potency is the fitted concentration of half-maximal effect; % of control where 0% means no effect; nearly all actives have a fitted effect of over 50% in size
TDP1 cell noCPT: qHTS for Inhibitors of human tyrosyl-DNA phosphodiesterase 1 (TDP1): qHTS in cells in absence of CPT | Potency, µM (highest dose often 46.2 µM), for inactives: at the top dose activity change, negative = growth inhibition, actives largely listed as inhibitors | 15% of 420,000 active | AID 686978, 2013 | DT40 Tdp1-/- hTDP1 cells, no CPT, ATP luminescence, 48 h; note: potency is the fitted concentration of half-maximal effect; % is set by controls: 0 for no effect and ±100 for the full control effect; nearly all actives have a fitted effect of over 55% in size
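Cells were dispensed at 400 per well, compounds added by pin tool, plates incubated ≥48 hr at 37 °C, then CellTiter-Glo added for 30 min at room temperature before luminescence reading. Line: DT40 Tdp1-/- complemented with hTDP1; camptothecin omitted.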
SW480 rereplic: DNA re-replication induction in SW480 cells. SW480 DNA re-replication, Hoechst DNA content imaging, 48 h. Potency, µM (doses to about 46.1 µM), for inactives: top-dose re-replication activation, most hits filed as activators. 1.8% of 340,000 active; note: potency is the fitted concentration of half-maximal effect; % of control where 0% means no effect; nearly all actives have a fitted effect of over 55% in size
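Compounds, transferred as 23 nL by pin tool, were incubated with cells for 48 hr; DNA content per nucleus was then quantified by Hoechst staining and fluorescence plate imaging.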
DT40 TDP1 CPT: DT40-hTDP1 cell growth loss with CPT. Potency, µM (doses to about 46.2 µM), without a hit: at the top dose activity change, negative = growth inhibition, most hits filed as inhibitors. 12% of 420,000 active. AID 686979. chicken DT40 Tdp1-/-;hTDP1 cells + 20 nM CPT, ATP luminescence, 48 h; note: potency is the fitted concentration of half-maximal effect; % is set by controls: 0 for no effect and ±100 for the full control effect; nearly all actives have a fitted effect of over 55% in size
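Cell growth measured by CellTiter-Glo luminescence after a minimum 48 h, 37 C compound exposure with 20 nM CPT in Tdp1-knockout DT40 cells stably expressing hTDP1, seeded 400/well; qHTS titration format.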
An asterisk follows results filed as active; ? = inconclusive; . = no result shown; [ ] = remark or other dose. Unless noted, calls come from the whole dose curve; as a rule, active = well fitted curve in the direction sought with a large enough effect; inconclusive = small, poorly fitted or top-dose-only effect, or another doubt; inactive = no such curve, though single readings can be large; an effect the other way counts as inactive or inconclusive.

SMILES | Chronic BCR inh | IL-1B inflam inh | MCF10A rereplic | TDP1 cell noCPT | SW480 rereplic | DT40 TDP1 CPT
CCO[C@H]1OC(C(=O)N2CCOCC2)=C[C@@H](c2cn(C(C)=O)c3ccccc23)[C@@H]1CCCO | ? | 9 | -2% | -20% | ? | -17%
CC1=C(C(=O)NCc2ccccc2C)C2(CCCCCC2)OC1=O | . | . | . | -21% | . | ?
CCN1C(=O)[C@H]2[C@@H](c3ccc(C(F)(F)F)cc3)N[C@]3(CCCN(Cc4ccc(C)cc4)C3=O)[C@H]2C1=O | . | -7 | . | 16µM* | . | 13µM*
O=[N+]([O-])c1ccccc1CN1CCN(c2ncccn2)CC1 | 6% | 36 | 1% | ? | 5% | -11%
Cc1ccc(NC(=O)C2=NNC(=O)CC2)cc1S(=O)(=O)Nc1ccc(SC(F)F)cc1 | -9% | -16 | 8% | ? | 8% | ?
CN(C)CCCN1C(=O)c2cccc3c([N+](=O)[O-])ccc(c23)C1=O | ? | -51* | 5.8µM* | 2.3µM* | 5.8µM* | 2.3µM*
CCCOC(=O)c1ccc(NC(=O)Cc2csc(C)n2)cc1 | . | . | . | ? | . | -37%
O=S(=O)(c1ccccc1)N1CCCC1c1nc2ccccc2s1 (centres undefined) | ? | 6 | 10% | 18µM* | -6% | ?
Cn1c(C2CCCCC2)nc2ccccc21 | ? | -19 | ? | -25% | -54% | -4%
C=CCNc1ncnc2c1ncn2[C@H]1CN(Cc2ccccc2)C[C@@H](COC(C)=O)O1 | . | -27 | . | -23% | . | ?
CC(C)c1cccc(OCCN2CCCC2)c1 | 2% | 9 | ? | 2% | -1% | 16%
CCCC(=O)N1CC(=O)Nc2ccc(Br)cc2C1c1ccc(F)cc1 (centres undefined) | -1% | -10 | -3% | -16% | -6% | ?
COc1ccccc1CNc1nc(NC(C)C)nc2ccsc12 | . | -98* | . | 12µM* | . | 12µM*
COc1ccc([C@H]2CC(=O)C=C(/C=C/c3ccccc3)C2)cc1OC | 2% | ? | ? | ? | 10% | 18µM*
CCOc1cc(NC(=S)NC)c(OCC)cc1NC(=O)c1ccc(OC)cc1 | ? | 3 | 7% | ? | -2% | -14%
COc1cccc(-c2cnc(C(O)c3cccc(F)c3)[nH]2)c1 (centres undefined) | . | -2 | . | -25% | . | ?
CC(=O)N1CCN(CC(=O)Nc2ccccc2Sc2ccccc2)CC1 | -12% | 0 | 19% | 23µM* | 0% | ?
CC(=O)Nc1ccc(S(=O)(=O)N(Cc2ccccc2)C(C)C)cc1 | 21% | 20 | 26% | 21µM* | -2% | 16µM*
COc1ccc(NC(=O)C2(C)Cc3c(-c4ccc(N(C)C)cc4)ccnc3O2)cn1 (centres undefined) | . | -6 | . | 9.2µM* | . | 23µM*
CN1C(=O)/C(=C\c2ccc(OC(=O)c3ccco3)cc2)SC1=S | -3% | -7 | 0% | ? | -9% | -12%
CCC/C(=C1/c2ccccc2C(=O)N1c1ccccc1)c1ccc2[nH]ccc2c1 | ? | 49 | ? | 16µM* | ? | 16µM*
CC(=O)Nc1nc2cc3c(cc2s1)OCO3 | 7% | -22 | ? | 15µM* | -1% | 23µM*
Cc1ccc(-n2nc(C(=O)N3CCN(c4ccccc4F)CC3)c(=O)n(C)c2=O)cc1 | . | . | . | -14% | . | -9%
O=C(Nc1ccccn1)C1(c2ccccc2)CCCC1 | 20% | 14 | -7% | ? | -4% | ?
CN1C(C(=O)N2CCc3ccccc3C2)=CC(c2ccc(F)cc2)=NS1(=O)=O | 5% | 17 | -13% | 26µM* | -6% | ?
SMILES | Chronic BCR inh | IL-1B inflam inh | MCF10A rereplic | TDP1 cell noCPT | SW480 rereplic | DT40 TDP1 CPT
O=C(c1cc2ccccc2o1)N1CCN(S(=O)(=O)c2ccccc2)CC1 | 0% | -1 | -8% | -21% | ? | 12µM*
COc1ccc(CNC2CCCc3ccccc32)c(OC)c1 (centres undefined) | -3% | -50* | -4% | ? | -3% | ?
CN(C)CCN(C(=O)c1ccco1)c1nc2cc3c(cc2s1)OCCO3 | -1% | 7 | 4% | 3.7µM* | ? | 4.6µM*
N[C@H](C(=O)O)c1cccc(O)c1 | . | . | . | -9% | . | 4%
O=C(c1cccnc1)N1CCN(Cc2ccc3ccccc3c2)CC1 | 4% | 24 | 18µM* | ? | 0% | ?
O=C(Nc1cccc2ccccc12)N(c1ccccc1)c1ccccc1 | . | 0 | 3% | 21µM* | 1% | 21µM*
Cc1cc(C(O)c2ncc(-c3ccc(Cl)cc3)[nH]2)ccc1F (centres undefined) | . | -13 | . | ? | . | 18µM*
COCCNC(=O)C1=C(N)C(C(=O)Nc2ccc(C)c(S(=O)(=O)N3CCCCC3)c2)SC1=Nc1ccc(C)cc1C (centres undefined) | 20% | -20 | ? | 18µM* | ? | 18µM*
CN(Cc1ccccc1)C(=O)COC(=O)c1cc([N+](=O)[O-])ccc1N1CCOCC1 | ? | -7 | -2% | ? | -5% | -3%
Cc1ccccc1Cn1c2ccccc2c2cnn(CC(=O)NCCc3ccc(Cl)cc3)c(=O)c21 | . | . | . | 18µM* | . | ?
Cc1cc(C(=O)CN2C(=O)NC(C)(CC(C)C)C2=O)c(C)n1-c1ccc2c(c1)OCO2 (centres undefined) | -16% | -25 | ? | 23µM* | 8% | ?
CCOc1ccc(N2CC(NC(=O)c3ccc(S(=O)(=O)N4CCOCC4)cc3)CC2=O)cc1 (centres undefined) | -27% | . | . | ? | . | -7%
Cc1ccc(S(=O)(=O)N2CCN(CC(=O)NC3CCCc4ccccc43)CC2)c(C)c1 (centres undefined) | -17% | ? | 21% | ? | ? | -27%
COc1ccc(-c2cc3c(=O)n(CC(=O)Nc4ccc(Cl)cc4)ncn3n2)cc1 | 2% | 25 | 11% | 6% | -1% | -12%
CC(C)CNC(=O)c1ccccc1C(=O)NC1(C(=O)NCC(C)C)CCCC1 | . | 12 | -1% | -20% | 0% | 14%
